Reference: PubChem BioAssay AID686940 (The Scripps Research Institute Molecular Screening Center, 2013)
Screen size: about 370,000 compounds; about 2,600 (0.7%) were called active. Many of the other results were omitted from the sample, so actives are more common in it than they were. A number with no mark means an inactive call.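 The calls were made as follows: active = inhibition above a per-plate cutoff, mean inhibition of test wells between control levels plus 3 SD (cut at about 38% in these data); inactive = the rest.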

Each molecule was assayed against COUP transcription factor 2 (Homo sapiens) (UniProt P24468) (assay: NR2F2 transcriptional activity inhibitors, primary screen, cell-based, luciferase reporter, HEK293T, luminescence (AID 686940;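 also: cells cotransfected with COUP-TFII expression vector driving the NGFI-A reporter; 0% = median of COUP-TF2 test wells and 100% = reporter-only cells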)). Conditions: HEK293T NGFI-A luciferase reporter, at 8.6 µM, stronger effect = higher value.
Chain of COUP transcription factor 2 (Homo sapiens) (P24468 whole entry, looked up): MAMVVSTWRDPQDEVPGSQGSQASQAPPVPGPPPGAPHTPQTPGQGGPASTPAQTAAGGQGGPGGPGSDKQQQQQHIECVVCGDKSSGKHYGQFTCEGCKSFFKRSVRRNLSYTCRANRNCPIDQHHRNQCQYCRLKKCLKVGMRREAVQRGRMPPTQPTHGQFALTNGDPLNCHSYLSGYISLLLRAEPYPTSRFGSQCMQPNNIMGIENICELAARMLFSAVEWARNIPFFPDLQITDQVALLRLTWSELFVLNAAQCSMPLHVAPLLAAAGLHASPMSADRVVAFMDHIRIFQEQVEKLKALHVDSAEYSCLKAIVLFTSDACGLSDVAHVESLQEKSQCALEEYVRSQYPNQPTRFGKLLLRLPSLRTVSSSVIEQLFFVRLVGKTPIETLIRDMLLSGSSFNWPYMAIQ

| SMILES | inhibition |
| --- | --- |
| CCOc1ccc(-c2cc(C)[n+](CCN(CC)CC)c(-c3ccc(OCC)cc3)c2)cc1 | 65.8% (active) |
| Brc1ccc2c(c1)CNCc1cnnn1-2 | -8.52% |
| CCC(C)(O)C(=O)OC1C(=O)OC2CC3C(C)=CC(=O)C(O)C3(C)C3C4(O)OCC23C1C(C)C4O (stereo not given) | 89.2% (active) |
| CO[C@H]([C@H](C)/C=C/N(C)C=O)[C@@H](C)C(=O)CC[C@H](C)[C@H](O)[C@H](C)[C@H]1OC(=O)/C=C/C(C)=C/[C@H](O)[C@H](OC)C[C@@H]2C=CC[C@@H](C[C@H](OC)[C@@]3(CO3)[C@@H](OC)C[C@@H](OC)[C@@H]1C)O2 | -21.1% |
| CCC/C(=N\O)c1c[nH]c2ccccc12 | -11.3% |
| COP(=O)(Sc1ccccc1)C(Cc1ccccc1)NC(=O)OCc1ccccc1 (stereo not given) | -13.2% |
| CC1=CC(=Cc2sc3ccccc3[n+]2C)C=C(C)O1 | 71.6% (active) |
| Clc1ccc([C@@H]2CC3CCC2N3)cn1 (stereo not given in full) | -1.27% |
| O=c1c2ccccc2nc(CBr)n1-c1ccc(Cl)cc1 | 6.6% |
| C[C@]12CC[C@H](O)C[C@H]1CC[C@@H]1C2CC[C@]2(C)[C@@H](C3=CC(=O)OC3)[C@@H](O)C[C@]12O (stereo not given in full) | 44.1% (active) |
| NCCc1ccc(S(=O)(=O)F)cc1 | 18.9% |
| COC1C(O)C(C)OC(OC2CCC3(C=O)C(CCC4C3CCC3(C)C(C5=CC(=O)OC5)CCC43O)C2)C1O (stereo not given) | 78.5% (active) |
| COC(=O)C1=C(c2ccc(-c3ccccc3)c(F)c2)C[C@@H]2CC[C@H]1N2C(=O)NCc1ccc(F)cc1 | 9.38% |
| O=S(=O)(c1ccccc1)N1CCC2CCNC2C1 (stereo not given) | 12.5% |
| O=C(NCC1=C(c2ccc3ccccc3c2)C[C@@H]2CC[C@H]1N2Cc1ccco1)c1cccs1 | -9.66% |
| COc1ccc2c(c1)[C@@]13CCCCC1[C@@H](C2)NCC3 (stereo not given in full) | -12.9% |
| Cc1cc(N2CCNC[C@@H]2C)ccc1N1CC[C@H](O)C1 | 14.6% |
| CCN(CC)C(=O)[C@@H]1C=C2c3cccc4[nH]c(Br)c(c34)C[C@H]2N(C)C1 | 14.9% |
| CC(=NC1CCN(Cc2ccccc2)CC1)c1c(O)n(C)c(=O)n(C)c1=O | -7.27% |
| Cc1ccccc1CCC[C@@H](CC1CCCCC1)CN(C)C(=O)Oc1ccccc1 | 0.63% |
| CC(=C1C(=O)c2ccccc2C1=O)N1CCN(CCN=Cc2c(O)n(C)c(=O)n(C)c2=O)CC1 | 13.2% |
| COc1cc(OC)cc(C(=O)NCCN2CCC3(CC2)C(=O)NCN3c2ccccc2)c1 | 0.55% |
| CCCCCCCCCCCCn1ccc(=N)cc1 | 81.1% (active) |
| Cc1ccc(P(=S)(c2ccc(C)o2)N2CCOCC2)o1 | -6.39% |
| O=C(C1CC(=O)N(C2CCCC2)C1)N1CCC2(CC1)OCCO2 (stereo not given) | -6.43% |
| CCC(C)NC1(c2ccccc2)CCCCC1 (stereo not given) | 6.15% |
| Cc1cccc(NC(=O)OC2CN3CCC2CC3)c1 (stereo not given) | -3.61% |
| CC(C)Oc1cccc(C(=O)C2CCCN(C3CCOCC3)C2)c1 (stereo not given) | -4.53% |
| CS(=O)(=O)N1CCC2CCNC2C1 (stereo not given) | 8.62% |
| c1ccc(C(CN2CCCCC2)c2ccccc2)cc1 | 5.82% |
